44 sequences from the supplement of paper PMC11417369 can be followed below.

± gives the standard deviation of the averaged measurements. In all, about 25,000 sequences were measured (“ln(normalized median fluorescence intensity)”: median about 10, highest 2% from about 12 on). The full list was thinned out, with the highest values kept by preference.

The test system of this assay is PfAP2-G AP2 domain (GST-tagged). Nature of the assay: gcPBM binding intensity (ln(normalized median fluorescence intensity)); higher = stronger DNA binding. The method in brief:
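After 1 h on an Agilent 4 × 180k array of primer-extended double-stranded 36-bp intergenic genomic probes and negative controls, bound GST-tagged P. falciparum DNA-binding domains were detected with Alexa488 anti-GST antibody and scanned at 488 nm. The domains had been expressed in E. coli, and binding took place in 1× PBS with 1% milk, 0.2 mg/ml BSA, 0.5% salmon testes DNA and 0.03% Triton X-100. Binding intensity is the highest Masliner-normalised natural-log median intensity across replicate spots of either probe orientation.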
On to “ATATAAATATAAACATGTACATATATATATATATAT [XGTACX_site2824]”, for which the “gcPBM binding intensity (ln)” value was 11.1 ± 0.69.
To “TTAAGAATATCTTAGAGTACATTTTATCATCTTAAA [XGTACX_site8298]” belongs 11 ± 0.68; to “AAAAAAAAATATATATATATATATATAAATAAATTT [CACACA_negctrl_site519]”, 9.315 ± 0.007; to “TAAAAATAAAGAAAATGTACATAAATAATAATACAT [XGTACX_site2278]”, 11.2 ± 0.69.
In the case of “ATTAGAGAATCGTAACCCAAATGAACATACTTAAAT [GTGCAC_negctrl_site363]”, the “gcPBM binding intensity (ln)” value stood at 10.04 ± 0.035.
The result for ATGTTCTTATTATTGGTGCAAGAATACACAAGAAAA reads 10.4 ± 0.45; that for “AATTTTTTTTTTAGACGTACAAGAAAAAACAAAAAA [XGTACX_site4990]”, 11.7 ± 0.75.
For “TTAACTTATTTGTAAAGTACATTAATAAAAAGAAAA [XGTACX_site1588]”, the “gcPBM binding intensity (ln)” value was 11.1 ± 0.42.
To “TATTTTACACATTTACGTACATAAATATATATATAT [XGTACX_site8788]” belongs 11.6 ± 0.95.
To “AAGGGGAAAAAAAAAAGTACACAAACATAGGATAAT [XGTACX_site377]” belongs 11.7 ± 1; to “TTTGTTCATATGAAATGTACAAAAAAAAAAAAAAAA [XGTACX_site8849]”, 10.8 ± 0.77; to “ACATCTAGGCTTATTTTATGATACATGTGAATATAT [TGCATGCA_negctrl_site325]”, 9.79 ± 0.099.
The result for “AATAACAATTATAAAAGTACAGATTTTTATTTCTAA [XGTACX_site5746]” reads 11.1 ± 0.79.
As to “AATATATACATATATGTACACACATTACAGATGTAC [CACACA_site8227]”, the “gcPBM binding intensity (ln)” value amounted to 11.5 ± 0.73.
To “ATATGATTAATTAAGTGTACGTATTTATAATTATAA [XGTACX_site5783]” belongs 11.7 ± 1; to “AAGGAGCCTATGAACACACACATGTACAGATATTAA [CACACA_site6107]”, 11.1 ± 0.52; to “TAAATAATATAATTATGTACGTATTTCTTTATTTTA [XGTACX_site8410]”, 11.4 ± 0.83.
The result for “ATTAAAAACGGGTGTACACATATATAAATATATATA [CACACA_site4539]” reads 11.7 ± 0.89; that for “AAAAAATATTTTTACAGTACATATATATAAAATGTT [XGTACX_site3215]”, 10.9 ± 0.58; that for “ATTTTATTAATTTGGTGTACTTAATTTATATTTTTC [XGTACX_site4947]”, 11.6 ± 0.92.
To “AAAATTTTTTACTTTACACACATTTTGTATATTTTG [CACACA_site1730]” belongs 9.98 ± 0.23; to “ATATTAAATATAATTTGTACGCATTTTTTTTTTTTT [XGTACX_site1910]”, 11.5 ± 0.82.
As for “TACACCCACCCACATACACACACATACACATATATA [CACACA_site8503]”, the “gcPBM binding intensity (ln)” value came out at 10.3 ± 0.35.
Turning to “ATTTTATCTTTAAACTGTACGTATTAATATGTAGAA [XGTACX_site3077]”, the “gcPBM binding intensity (ln)” value turned out to be 11.7 ± 1.1.
“CATTTAAAATTTGTTTGTACATATATATATATATAT [XGTACX_site6729]”: the “gcPBM binding intensity (ln)” value is 11 ± 0.66.
With “AAGTACATACATAAAACACACACATATATATATATA [CACACA_site8541]”, the “gcPBM binding intensity (ln)” value was 10.5 ± 0.35.
With “AAAAAAAAAATTTACTGTACACATTTGGGATACTCA [XGTACX_site5191]”, the “gcPBM binding intensity (ln)” value came out at 11.7 ± 0.76.
The result for “ACCTTTATTGTATGAACACACATAAGCTGATACATC [CACACA_site4028]” reads 10.2 ± 0.11; that for ATATATATAATATAGGTGCACTACTTATTTAAAAAA, 10.5 ± 0.36; that for “TTGTTAATATATATATGTACTTATTTATTTATTTAT [XGTACX_site2274]”, 11.4 ± 0.93.
The result for TATGTATATTTTTTTGTGCACATATATATATATATA reads 10.4 ± 0.35.
As for “TCGGGAGGGGGGAAGCGTACATATATAAAATTATTA [XGTACX_site4683]”, the “gcPBM binding intensity (ln)” value turned out to be 11.7 ± 0.76.
To “TAAATATTTTTTTAGACACACATATATCTATGATAT [CACACA_site1107]” belongs 9.705 ± 0.049; to “AAAAGACATTTTTTTTTATAAATACACACGTACGTG [TGCATGCA_negctrl_site281]”, 11.1 ± 0.72.
To “GGTGCACCCATATACACACACAAATACAATGATAAA [CACACA_site1132]” belongs 10.6 ± 0.76.
To “CAACATATGCATATGTGTACATATTTTATTTTCAAC [XGTACX_site2237]” belongs 11.7 ± 1.1; to “ATATATTATTATAACTGTACTTTTTTTGTGGTTAAT [XGTACX_site8266]”, 11.5 ± 0.83.
Regarding “TATATTTTAAAATTATGTACATATATAGATAAATGT [XGTACX_site1349]”, the “gcPBM binding intensity (ln)” value is 11.3 ± 0.52.
The result for “TACATACACAGACACACACACATATATATATATATA [CACACA_site3557]” reads 10.2 ± 0.38; that for “GAATGTCTAATTTTGATGCACACTTTTGTGCAATTA [CACACA_site2902]”, 10.2 ± 0.24; that for “CCTAAAAAAAAGAAATGATATACATATGTATATATA [GTGCAC_negctrl_site100]”, 9.685 ± 0.064.
The result for “AAATAAGAAAAAGCGCGTACACATAACATTTTTATA [XGTACX_site8807]” reads 11.7 ± 0.93.
To “TATACACATATATACACACACATATATAAATAAATA [CACACA_site7579]” belongs 10 ± 0.23; to “GACATATTCCCCCCCACACACACACCCACATACATA [CACACA_site2302]”, 11.8 ± 0.71.
